The assay is described as follows: enhancers of NK cell killing of ovarian tumor cells, primary screen, imaging, OVCAR3, primary NK cells, calcein-AM imaging (AID 1508625).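 Further: compound given to NK cells 16 h before adding targets at 1.5 to 1 ratio.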 The note with it: OVCAR3 lysis by primary NK cells, at 5 µM; z-score: measured here: robust Z-score, single-point normalisation.

`Cc1ccc(C)c(NC(=O)c2ccc(-c3ccccc3)cc2)c1`: the corrected activity, negative = more killing was -4.26% and the z-score was -1.81.

Consider `Cc1ccc(-n2c(O)c(C=C3C=Nc4ccccc43)sc2=O)cc1`, for which the corrected activity, negative = more killing was -3.36% and the z-score was -1.74.

For `Cc1oc(-c2cccc(Br)c2)nc1CN1CCC(C(=O)NCc2ccc(Cl)cc2)CC1`, the corrected activity, negative = more killing is -6.33% and the z-score was -1.71.

On to `CCOc1ccc(NC(=O)C2c3ccccc3Oc3ccccc32)c([N+](=O)[O-])c1`, for which the corrected activity, negative = more killing was -0.899% and the z-score is -0.37.

On to `Cc1ccc(-c2cc(C(=O)O)c3cc(Cl)ccc3n2)cc1C`, for which the corrected activity, negative = more killing was -3.58% and the z-score is -1.47.

On to `COc1cc(NC(=O)c2cc(Cl)cc(Cl)c2OC)ccc1NC(=O)c1ccccc1Cl`, for which the corrected activity, negative = more killing was -1.43% and the z-score was -0.797.

For `CN(Cc1ccccc1)Cc1c(O)ccc2c(=O)c(Oc3ccccc3Br)c(C(F)(F)F)oc12`, the corrected activity, negative = more killing was 2.2% and the z-score was 0.682.

With `OC(CN1CCN(C2c3ccccc3-c3ccccc32)CC1)Cn1c2ccccc2c2ccccc21` (stereo not given), the corrected activity, negative = more killing was -8.62% and the z-score was -1.82.

Regarding `Clc1cccc(N2CCN(Cc3cn4c(-c5cccc(Br)c5)nnc4s3)CC2)c1`, the corrected activity, negative = more killing is -6.72% and the z-score is -1.91.

For the molecule `O=C1OC(c2ccccc2Cl)=NC1=Cc1ccccc1F`, the corrected activity, negative = more killing is -3.5% and the z-score was -1.49.

In the case of `O=C(NC1CCCCC1)c1nn2c(C(F)(F)F)cc(-c3ccco3)nc2c1Br`, the corrected activity, negative = more killing is -4.13% and the z-score is -1.55.

Consider `Cc1cc2oc(=O)c3c(c2c2occ(-c4ccc(Br)cc4)c12)CCC3`, for which the corrected activity, negative = more killing was -4.94% and the z-score is -1.48.

Regarding `O=C(c1nn2c(C(F)(F)F)cc(-c3ccco3)nc2c1Br)N1CCCCC1`, the corrected activity, negative = more killing is -4.92% and the z-score was -1.85.

On to `Cc1cccc(C)c1NC(=O)c1sc2[nH]c(=O)c(C(=O)O)cc2c1N`, for which the corrected activity, negative = more killing is -3.74% and the z-score was -0.931.

For `Cc1ccccc1OCC(=O)N1N=C2CCCCC2C1(O)C(F)(F)F` (stereo not given), the corrected activity, negative = more killing was -5.48% and the z-score is -2.09.

The values above are taken from PubChem BioAssay AID1508625 (Wald Lab, School of Medicine, Case Western Reserve …, 2021).
